For part of these data: Entries with a potency or affinity are not part of this list.
Key:
Design in all cases: scale not given: direction of the effect not stated beside the values
[1] = target: Protein translocase subunit SecA (Escherichia coli (strain K12)) (UniProt P10408); assay: Assay to Identify E. coli SecA ATPase Inhibitors; assay type: functional; conditions: 30 µM
[2] = target: T1, Ubiquitin-activating enzyme e1, putative (Leishmania donovani (strain BPK282A1)) (UniProt E9BSI1); assay: Leishmania donovani Ubiquitin Activating Enzyme (LdE1); assay type: functional; conditions: 30 µM
T1 sequence (whole entry): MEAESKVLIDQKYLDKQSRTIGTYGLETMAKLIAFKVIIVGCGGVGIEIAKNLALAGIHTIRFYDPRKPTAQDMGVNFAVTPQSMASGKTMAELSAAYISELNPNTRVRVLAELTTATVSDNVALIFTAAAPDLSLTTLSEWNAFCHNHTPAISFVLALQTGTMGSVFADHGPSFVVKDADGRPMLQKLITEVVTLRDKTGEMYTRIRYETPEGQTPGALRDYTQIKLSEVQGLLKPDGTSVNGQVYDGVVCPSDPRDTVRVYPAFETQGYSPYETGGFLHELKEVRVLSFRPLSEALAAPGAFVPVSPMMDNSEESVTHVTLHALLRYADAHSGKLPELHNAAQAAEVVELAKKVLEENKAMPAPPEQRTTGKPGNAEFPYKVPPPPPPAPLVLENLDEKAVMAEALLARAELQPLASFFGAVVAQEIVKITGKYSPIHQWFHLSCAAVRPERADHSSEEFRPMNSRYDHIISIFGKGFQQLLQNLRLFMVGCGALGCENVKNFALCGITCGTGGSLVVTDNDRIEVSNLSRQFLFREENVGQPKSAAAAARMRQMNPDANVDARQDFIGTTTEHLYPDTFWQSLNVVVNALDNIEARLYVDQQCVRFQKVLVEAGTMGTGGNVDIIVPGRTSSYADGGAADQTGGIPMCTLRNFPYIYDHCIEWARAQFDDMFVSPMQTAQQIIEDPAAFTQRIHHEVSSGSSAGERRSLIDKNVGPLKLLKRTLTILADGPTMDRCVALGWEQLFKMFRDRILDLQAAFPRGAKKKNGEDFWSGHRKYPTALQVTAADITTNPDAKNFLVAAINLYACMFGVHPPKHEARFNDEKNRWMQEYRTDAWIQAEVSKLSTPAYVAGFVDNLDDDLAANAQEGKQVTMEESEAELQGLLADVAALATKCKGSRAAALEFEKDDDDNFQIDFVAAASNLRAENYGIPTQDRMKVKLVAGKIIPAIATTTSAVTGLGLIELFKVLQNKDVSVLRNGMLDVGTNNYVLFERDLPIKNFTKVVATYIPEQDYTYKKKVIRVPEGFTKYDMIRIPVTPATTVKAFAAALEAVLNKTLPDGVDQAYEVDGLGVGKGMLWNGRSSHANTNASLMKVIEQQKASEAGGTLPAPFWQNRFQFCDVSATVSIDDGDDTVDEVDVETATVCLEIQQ

[3] = target: Sialic acid-binding Ig-like lectin 9 (Homo sapiens) (UniProt Q9Y336); assay: Hs-Siglec9 ALPHAscreen SOP 20170721; conditions: 10 µM
Trypanosoma cruzi = assay: Trypanosoma cruzi phosphomannomutase and mannose-1-phosphate guanylyltransferase assay; assay type: functional; conditions: 10 µM
[4] = target: T2, Arginase-2, mitochondrial (Homo sapiens) (UniProt P78540); assay: in vitro enzyme assay to detect the production of urea directly proportional to the activity of Arginase II; assay type: functional; conditions: 33.3 µM; further: in the data most compounds retested in dose-response had high values
T2 sequence (whole entry): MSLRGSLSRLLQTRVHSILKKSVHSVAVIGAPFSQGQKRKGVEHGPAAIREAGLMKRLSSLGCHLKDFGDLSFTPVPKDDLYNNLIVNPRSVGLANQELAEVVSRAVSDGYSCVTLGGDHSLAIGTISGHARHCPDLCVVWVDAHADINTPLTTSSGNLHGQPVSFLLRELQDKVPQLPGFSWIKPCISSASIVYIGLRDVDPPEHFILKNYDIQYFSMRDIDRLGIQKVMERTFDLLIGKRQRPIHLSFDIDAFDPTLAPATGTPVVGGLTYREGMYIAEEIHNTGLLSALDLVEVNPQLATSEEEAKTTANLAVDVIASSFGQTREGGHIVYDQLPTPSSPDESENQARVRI

[5] = target: T3, Proteasome subunit beta (Trypanosoma cruzi) (UniProt O96673); assay: Trypanosoma cruzi proteasome chymotrypsin-like activity (TcProtChymo) assay.; further: in the data most compounds retested in dose-response had high values; assay type: functional; conditions: 9.37 µM
T3 sequence (whole entry): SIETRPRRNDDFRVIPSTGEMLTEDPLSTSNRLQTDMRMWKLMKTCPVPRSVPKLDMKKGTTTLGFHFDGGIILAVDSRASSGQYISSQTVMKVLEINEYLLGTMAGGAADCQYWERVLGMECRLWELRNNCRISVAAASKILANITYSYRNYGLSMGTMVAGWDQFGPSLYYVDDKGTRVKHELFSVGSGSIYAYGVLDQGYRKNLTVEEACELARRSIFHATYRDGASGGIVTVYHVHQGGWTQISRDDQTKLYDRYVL

Homo sapiens = organism: Homo sapiens; assay: To identify inhibition of the IFN signalling (Jak-Stat) pathway via expression of an eGFP reporter gene under the control of an IFN-stimulated response element (ISRE) containing MxA promoter.; assay type: functional; conditions: 30 µM
[6] = target: T4, Tyrosyl-tRNA synthetase, putative (Trypanosoma cruzi (strain CL Brener)) (UniProt Q4DSP6); assay: Trypanosoma cruzi tyrosyl tRNA synthetase (TcYRS) _High Tyrosine SOP; assay type: functional; conditions: 30 µM; further: in the data most compounds retested in dose-response had high values
T4 sequence (whole entry): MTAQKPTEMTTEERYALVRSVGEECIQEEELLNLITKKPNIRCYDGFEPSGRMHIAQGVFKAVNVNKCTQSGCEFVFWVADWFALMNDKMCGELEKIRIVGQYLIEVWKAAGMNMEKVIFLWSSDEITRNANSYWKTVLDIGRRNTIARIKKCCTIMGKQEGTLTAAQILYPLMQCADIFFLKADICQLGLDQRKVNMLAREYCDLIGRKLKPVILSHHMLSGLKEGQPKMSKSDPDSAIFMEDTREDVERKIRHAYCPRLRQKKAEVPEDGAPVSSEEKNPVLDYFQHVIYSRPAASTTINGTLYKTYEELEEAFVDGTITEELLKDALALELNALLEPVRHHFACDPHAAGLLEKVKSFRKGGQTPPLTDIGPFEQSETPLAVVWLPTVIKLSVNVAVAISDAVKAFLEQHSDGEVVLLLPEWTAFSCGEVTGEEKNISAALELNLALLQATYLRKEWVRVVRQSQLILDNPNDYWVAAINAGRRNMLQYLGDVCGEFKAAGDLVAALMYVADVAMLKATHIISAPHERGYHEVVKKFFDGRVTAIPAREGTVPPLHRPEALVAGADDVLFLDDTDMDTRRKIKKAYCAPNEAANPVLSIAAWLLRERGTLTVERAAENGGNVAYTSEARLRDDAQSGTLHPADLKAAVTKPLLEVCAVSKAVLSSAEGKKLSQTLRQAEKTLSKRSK

[7] = target: T4, Tyrosyl-tRNA synthetase, putative (Trypanosoma cruzi (strain CL Brener)); assay: Trypanosoma cruzi tyrosyl tRNA synthetase (TcYRS) SOP; assay type: functional; conditions: 30 µM
[8] = target: Chromo domain-containing protein 1 (Saccharomyces cerevisiae (strain ATCC 204508 / S288c) (Baker's yeast)) (UniProt P32657); assay: ScCHD-1 Enzyme Inhibition Assay; assay type: functional; conditions: 30 µM; further: in the data most compounds retested in dose-response had high values
Chain of Chromo domain-containing protein 1 (Saccharomyces cerevisiae (strain ATCC 204508 / S288c) (Baker's yeast)) (P32657 whole entry, the tested form may be a part): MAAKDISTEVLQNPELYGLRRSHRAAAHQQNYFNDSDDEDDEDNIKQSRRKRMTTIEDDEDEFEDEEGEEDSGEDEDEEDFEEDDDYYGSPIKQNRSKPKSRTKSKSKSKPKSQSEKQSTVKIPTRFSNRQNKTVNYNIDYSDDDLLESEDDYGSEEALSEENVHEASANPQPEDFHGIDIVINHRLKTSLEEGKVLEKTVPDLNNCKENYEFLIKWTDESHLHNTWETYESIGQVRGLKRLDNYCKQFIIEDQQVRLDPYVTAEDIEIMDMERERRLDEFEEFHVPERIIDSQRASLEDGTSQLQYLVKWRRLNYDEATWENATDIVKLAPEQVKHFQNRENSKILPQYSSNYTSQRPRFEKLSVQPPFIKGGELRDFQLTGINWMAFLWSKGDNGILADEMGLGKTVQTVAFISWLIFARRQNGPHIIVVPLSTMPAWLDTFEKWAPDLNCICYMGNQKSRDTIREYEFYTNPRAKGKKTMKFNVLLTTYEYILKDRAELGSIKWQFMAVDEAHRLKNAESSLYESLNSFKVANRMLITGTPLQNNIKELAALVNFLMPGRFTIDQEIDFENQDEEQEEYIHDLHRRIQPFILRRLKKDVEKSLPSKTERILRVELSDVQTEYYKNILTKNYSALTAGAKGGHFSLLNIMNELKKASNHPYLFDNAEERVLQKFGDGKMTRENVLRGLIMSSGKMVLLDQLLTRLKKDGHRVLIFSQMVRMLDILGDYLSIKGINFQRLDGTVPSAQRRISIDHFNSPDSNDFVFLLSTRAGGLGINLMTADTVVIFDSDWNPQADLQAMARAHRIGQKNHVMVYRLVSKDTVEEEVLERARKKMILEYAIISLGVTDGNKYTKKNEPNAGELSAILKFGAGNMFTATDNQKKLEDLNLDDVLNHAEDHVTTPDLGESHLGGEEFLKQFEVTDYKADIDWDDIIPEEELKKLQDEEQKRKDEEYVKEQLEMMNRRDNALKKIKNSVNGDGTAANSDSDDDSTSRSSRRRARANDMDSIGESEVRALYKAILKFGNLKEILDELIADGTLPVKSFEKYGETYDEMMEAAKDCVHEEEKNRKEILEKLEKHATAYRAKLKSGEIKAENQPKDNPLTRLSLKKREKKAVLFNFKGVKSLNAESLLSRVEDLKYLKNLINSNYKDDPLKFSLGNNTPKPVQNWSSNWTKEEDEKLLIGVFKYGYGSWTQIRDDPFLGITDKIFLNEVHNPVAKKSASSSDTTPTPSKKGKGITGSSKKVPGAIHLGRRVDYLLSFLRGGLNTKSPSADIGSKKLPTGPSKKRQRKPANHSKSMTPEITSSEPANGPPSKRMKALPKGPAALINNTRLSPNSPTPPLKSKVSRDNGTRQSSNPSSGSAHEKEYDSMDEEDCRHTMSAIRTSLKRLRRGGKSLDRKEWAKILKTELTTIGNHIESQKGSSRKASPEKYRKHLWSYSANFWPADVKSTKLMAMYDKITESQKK

Chain of Protein translocase subunit SecA (Escherichia coli (strain K12)) (P10408 whole entry): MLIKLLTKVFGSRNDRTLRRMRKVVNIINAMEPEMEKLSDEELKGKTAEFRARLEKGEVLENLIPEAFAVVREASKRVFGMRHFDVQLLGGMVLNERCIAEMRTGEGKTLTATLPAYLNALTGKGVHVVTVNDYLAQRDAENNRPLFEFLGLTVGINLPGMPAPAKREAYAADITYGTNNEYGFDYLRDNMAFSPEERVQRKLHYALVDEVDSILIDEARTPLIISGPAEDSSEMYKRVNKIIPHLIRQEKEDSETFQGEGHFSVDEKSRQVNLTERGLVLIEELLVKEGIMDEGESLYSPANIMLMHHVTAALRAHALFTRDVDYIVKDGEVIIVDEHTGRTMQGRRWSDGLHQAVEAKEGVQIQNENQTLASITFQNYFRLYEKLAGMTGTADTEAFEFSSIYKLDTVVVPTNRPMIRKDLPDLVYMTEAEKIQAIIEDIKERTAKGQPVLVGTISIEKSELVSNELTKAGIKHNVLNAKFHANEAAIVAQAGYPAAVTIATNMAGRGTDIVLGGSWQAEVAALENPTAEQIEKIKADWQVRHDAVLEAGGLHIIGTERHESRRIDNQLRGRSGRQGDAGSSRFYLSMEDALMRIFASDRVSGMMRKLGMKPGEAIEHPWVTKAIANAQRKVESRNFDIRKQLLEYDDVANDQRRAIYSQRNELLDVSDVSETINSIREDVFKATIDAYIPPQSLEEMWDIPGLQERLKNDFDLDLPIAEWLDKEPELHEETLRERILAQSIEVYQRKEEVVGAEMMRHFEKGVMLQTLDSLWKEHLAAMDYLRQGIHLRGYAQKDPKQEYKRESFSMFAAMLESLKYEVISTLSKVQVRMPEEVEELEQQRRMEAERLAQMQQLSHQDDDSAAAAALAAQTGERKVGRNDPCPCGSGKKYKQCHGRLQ
Chain of Sialic acid-binding Ig-like lectin 9 (Homo sapiens) (Q9Y336 whole entry): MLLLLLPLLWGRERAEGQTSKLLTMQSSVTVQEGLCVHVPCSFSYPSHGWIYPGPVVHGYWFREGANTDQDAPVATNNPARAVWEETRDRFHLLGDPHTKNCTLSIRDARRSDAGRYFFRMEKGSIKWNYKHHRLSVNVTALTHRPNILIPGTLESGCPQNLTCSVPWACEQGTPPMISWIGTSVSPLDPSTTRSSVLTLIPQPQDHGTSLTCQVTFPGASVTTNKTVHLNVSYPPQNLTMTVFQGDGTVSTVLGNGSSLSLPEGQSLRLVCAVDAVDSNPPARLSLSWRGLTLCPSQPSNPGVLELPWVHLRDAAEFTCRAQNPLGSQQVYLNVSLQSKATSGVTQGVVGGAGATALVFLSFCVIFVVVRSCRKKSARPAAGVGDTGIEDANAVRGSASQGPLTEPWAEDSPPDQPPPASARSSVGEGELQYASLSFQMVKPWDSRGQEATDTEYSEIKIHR

Row | SMILES | Percent Effect [1] | Percent Effect [2] | Percent Effect [3] | Percent Effect (Trypanosoma cruzi) | Percent Effect [4] | Percent Effect [5] | Percent Effect (Homo sapiens) | Percent Effect [6] | Percent Effect [7] | Percent Effect [8]
1 | COc1ccc(CNC(=O)N2CCC(Cc3cnn(C)c3)C2)cc1C (stereo not given) | -1.91% | 7.69% | -4.56% | 8.36% | 4.92% | 11.2% | 10.9% | 0.478% | 13.2% | -4.08%
2 | CCc1nc(C2CCCN2C(=O)c2nc(C)n3ccccc23)no1 (stereo not given) | -0.63% | 2.67% | -0.749% | -5.02% | 4.43% | 3.65% | 15% | 4.74% | 5.13% | -15.8%
3 | CN(C)c1ccc(C(=O)N2CCN(Cc3cscn3)CC2)cc1F | 0.885% | 13% | 8.14% | 1.31% | 3.07% | 9.12% | -8.07% | -10.8% | 23.5% | -2.52%
4 | c1cnnc(N2CCCC2CNCc2nc(C3CC3)no2)c1 (stereo not given) | -0.891% | -7.69% | 1.93% | 12.1% | 1.64% | 1.11% | -18.5% | 6.22% | 6.02% | 8.01%
5 | CCCNC(=O)c1cc2c(c3ccccc3n2C)n1C(=O)N(C)C | -4.26% | -1.3% | 2.88% | -5.16% | 1.22% | 9.62% | -12.8% | 2.63% | 5.13% | -7.15%
6 | COc1cccc(CN2CCCC3(CCN(C(=O)[C@H]4CCCO4)C3)C2)c1 (stereo not given in full) | -5.07% | 3.9% | -0.211% | -0.75% | 3.65% | 4.55% | 0.637% | 12.6% | 15% | -10.7%
7 | O=C(NCCOc1ccc(Cl)cc1)N1CCS(=O)(=O)CC1 | -5.3% | 5.13% | -7.37% | 6.1% | -1.23% | 6.74% | 3.33% | -0.478% | 10.8% | -6.32%
8 | CNc1ccc(CC2CCCN(C(=O)c3cncnc3C)C2)nn1 (stereo not given) | 3.9% | 12% | -5.1% | -6.31% | 8.41% | 13% | 4.65% | 1.06% | 10% | -22.6%
9 | c1cc(-c2noc(CN3CCn4c(nnc4C4CC4)C3)n2)co1 | -1.2% | 12.8% | 1.91% | 4.04% | 6.15% | 2.13% | 16.4% | 7.18% | 10.8% | 2.97%
10 | CNc1nc2c(s1)C(=O)CN(C(=O)NCc1ccccc1)C2 | -2.61% | 8% | -5.95% | -8.84% | 5.32% | 9.41% | 15.2% | 1.58% | 2.56% | -6.84%
11 | Cc1cnn(CC2CCCN2C(=O)c2cc3c(F)cccc3[nH]2)c1 (stereo not given) | -2.09% | 5.2% | 8.2% | -5.6% | -2.66% | 2.81% | 26.7% | 1.96% | 11.8% | -1.7%
12 | CCc1cc(O)nc(C2CCCN2C(=O)c2cc(C)no2)n1 (stereo not given) | -0.0921% | 17.3% | -12.2% | -2.76% | -2.65% | 11.3% | 20.5% | -2.12% | 5% | -14.2%
